In PubChem BioAssay (NCATS):
Results filed as inconclusive are left out. Calls of active or inactive are those of the source. The call rests on the fitted dose curve; in most records, active means well fitted inhibition curve with a large enough effect; inconclusive means small, poorly fitted or top-dose-only effect; inactive means flat fitted curve, though single readings scatter.

Experiments:
Experiment in all cases: qHTS profiling for inhibitors of Plasmodium falciparum proliferation (AID 504749);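 further: 0% = DMSO vehicle and full inhibition = artemisinin control; nearly all actives have a fitted effect of over 60% in size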
Details in all cases: P. falciparum in erythrocytes, SYBR Green DNA, 72 h; series mostly up to 28.7 µM
[1] = tested on: Dd2
In short: (§1)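 Each compound contacts P. falciparum-infected red blood cells for 72 h at 37 C; lysis buffer (Tris, EDTA, saponin, Triton X, SYBR Green I) is added and fluorescence measured next morning; values normalized to controls.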

[2] = tested on: ECU
In short: as §1

[3] = tested on: FAB9
In short: as §1

[4] = tested on: GB4
In short: as §1

[5] = tested on: HB3
In short: as §1

[6] = tested on: ICS
In short: as §1

[7] = tested on: JCK
In short: as §1

[8] = tested on: N140
In short: as §1

[9] = tested on: P93_24
In short: as §1

[10] = tested on: P94_40
In short: as §1

COP(=S)(OC)SCN1C(=O)c2ccccc2C1=O
inactive: Potency [1] | Potency [2] | Potency [3] | Potency [4] | Potency [5] | Potency [6] | Potency [7] | Potency [8] | Potency [9] | Potency [10]

Nc1nc(N)nc(NC2CC2)n1
inactive: Potency [1] | Potency [2] | Potency [3] | Potency [4] | Potency [5] | Potency [6] | Potency [7] | Potency [8] | Potency [9] | Potency [10]

Clc1cccc(SC2CCNCC2)n1
inactive: Potency [1] | Potency [2] | Potency [3] | Potency [4] | Potency [5] | Potency [6] | Potency [7] | Potency [8] | Potency [9] | Potency [10]

CCCC(C)(COC(N)=O)COC(N)=O
inactive: Potency [1] | Potency [2] | Potency [3] | Potency [4] | Potency [5] | Potency [6] | Potency [7] | Potency [8] | Potency [9] | Potency [10]

O=c1oc2ccccc2c(O)c1Cc1c(O)c2ccccc2oc1=O
inactive: Potency [1] | Potency [2] | Potency [3] | Potency [4] | Potency [5] | Potency [6] | Potency [7] | Potency [8] | Potency [9] | Potency [10]

CCC(C)(C)c1ccc(O)cc1
inactive: Potency [1] | Potency [2] | Potency [3] | Potency [4] | Potency [5] | Potency [6] | Potency [7] | Potency [8] | Potency [9] | Potency [10]

c1ccc2c(c1)sc1ccccc12
inactive: Potency [1] | Potency [2] | Potency [3] | Potency [4] | Potency [5] | Potency [6] | Potency [7] | Potency [8] | Potency [9] | Potency [10]

CCC1(CC)C(=O)C=CNC1=O
inactive: Potency [1] | Potency [2] | Potency [3] | Potency [4] | Potency [5] | Potency [6] | Potency [7] | Potency [8] | Potency [9] | Potency [10]

COP(=S)(OC)Oc1ccc(S(=O)(=O)N(C)C)cc1
inactive: Potency [1] | Potency [2] | Potency [3] | Potency [4] | Potency [5] | Potency [6] | Potency [7] | Potency [8] | Potency [9] | Potency [10]

Nc1ccccc1C(=O)O
inactive: Potency [1] | Potency [2] | Potency [3] | Potency [4] | Potency [5] | Potency [6] | Potency [7] | Potency [8] | Potency [9] | Potency [10]

O=C1CN=C(c2ccccc2)c2cc([N+](=O)[O-])ccc2N1
inactive: Potency [1] | Potency [2] | Potency [3] | Potency [4] | Potency [5] | Potency [6] | Potency [7] | Potency [8] | Potency [9] | Potency [10]

CN1C(=O)CCS(=O)(=O)C1c1ccc(Cl)cc1 (stereo not given)
inactive: Potency [1] | Potency [2] | Potency [3] | Potency [4] | Potency [5] | Potency [6] | Potency [7] | Potency [8] | Potency [9] | Potency [10]

NC(=O)CS(=O)C(c1ccccc1)c1ccccc1 (stereo not given)
inactive: Potency [1] | Potency [2] | Potency [3] | Potency [4] | Potency [5] | Potency [6] | Potency [7] | Potency [8] | Potency [9] | Potency [10]

C=C(C)[C@H]1CN[C@H](C(=O)O)[C@H]1CC(=O)O
inactive: Potency [1] | Potency [2] | Potency [3] | Potency [4] | Potency [5] | Potency [6] | Potency [7] | Potency [8]

CCOC(=O)CC(SP(=S)(OC)OC)C(=O)OCC (stereo not given)
inactive: Potency [1] | Potency [2] | Potency [3] | Potency [4] | Potency [5] | Potency [6] | Potency [7] | Potency [8] | Potency [9] | Potency [10]

O=C1Nc2ccc(Cl)cc2C(c2ccccc2Cl)=NC1O (stereo not given)
inactive: Potency [1] | Potency [2] | Potency [3] | Potency [4] | Potency [5] | Potency [6] | Potency [7] | Potency [8]

CCC1(c2ccccc2)C(=O)N(COC)C(=O)N(COC)C1=O
inactive: Potency [1] | Potency [2] | Potency [3] | Potency [4] | Potency [5] | Potency [6] | Potency [7] | Potency [8] | Potency [9] | Potency [10]

CCCCC/C=C\C/C=C\C/C=C\C/C=C\CCCC(=O)NCC(=O)O
inactive: activity, negative = inhibition [1] 0.222% [at 2.67 µM] | activity, negative = inhibition [2] -2.86% [at 2.67 µM] | activity, negative = inhibition [3] 0.295% [at 2.67 µM] | activity, negative = inhibition [4] 5.94% [at 2.67 µM] | activity, negative = inhibition [5] -4.91% [at 2.67 µM] | activity, negative = inhibition [6] -4.84% [at 2.67 µM] | activity, negative = inhibition [7] 0.614% [at 2.67 µM] | activity, negative = inhibition [8] -7.13% [at 2.67 µM] | activity, negative = inhibition [9] -5.2% [at 2.67 µM] | activity, negative = inhibition [10] -8.27% [at 2.67 µM]

O=C1OC(c2ccc(O)c(S(=O)(=O)O)c2)(c2ccc(O)c(S(=O)(=O)O)c2)c2c(Br)c(Br)c(Br)c(Br)c21
inactive: Potency [1] | Potency [2] | Potency [3] | Potency [4] | Potency [5] | Potency [6] | Potency [7] | Potency [8] | Potency [9] | Potency [10]

CN1C(=O)CC(=O)N(c2ccccc2)c2cc(Cl)ccc21
inactive: Potency [1] | Potency [2] | Potency [3] | Potency [4] | Potency [5] | Potency [6] | Potency [7] | Potency [8] | Potency [9] | Potency [10]

CC(C)NC(C)C
inactive: Potency [1] | Potency [2] | Potency [3] | Potency [4] | Potency [5] | Potency [6] | Potency [7] | Potency [8] | Potency [9]

COc1c2c(cc3c1OCO3)CCN(C)C2
inactive: Potency [1] | Potency [2] | Potency [3] | Potency [4] | Potency [5] | Potency [6] | Potency [7] | Potency [8] | Potency [9] | Potency [10]

Oc1ccc(Cl)cc1
inactive: Potency [1] | Potency [2] | Potency [3] | Potency [4] | Potency [5] | Potency [6] | Potency [7] | Potency [8] | Potency [9] | Potency [10]

O=P1(N(CCCl)CCCl)NCCCO1 (stereo not given)
inactive: Potency [1] | Potency [2] | Potency [3] | Potency [4] | Potency [5] | Potency [6] | Potency [7] | Potency [8] | Potency [9] | Potency [10]

CC(C)=CC1C(C(=O)OCN2C(=O)C3=C(CCCC3)C2=O)C1(C)C (stereo not given)
inactive: Potency [1] | Potency [2] | Potency [3] | Potency [4] | Potency [5] | Potency [6] | Potency [7] | Potency [8] | Potency [9] | Potency [10]

CN1C(=O)COc2c(C(=O)NC3CN4CCC3CC4)cc(Cl)cc21 (stereo not given)
inactive: Potency [1] | Potency [2] | Potency [3] | Potency [4] | Potency [5] | Potency [6] | Potency [7] | Potency [8] | Potency [9] | Potency [10]

NCCc1ccc(O)cc1
inactive: Potency [1] | Potency [2] | Potency [3] | Potency [4] | Potency [5] | Potency [6] | Potency [7] | Potency [8] | Potency [9] | Potency [10]
